# According to ChEMBL document CHEMBL2218924, “A broad activity screen in support of a chemogenomic map for kinase signalling research and drug discovery” (Biochem J, 2013):
# Experiments:
# [1] = molecular target: T1, Ephrin type-A receptor 3 (Homo sapiens) (UniProt P29320); conditions: at 10 µM
# T1 sequence (whole entry): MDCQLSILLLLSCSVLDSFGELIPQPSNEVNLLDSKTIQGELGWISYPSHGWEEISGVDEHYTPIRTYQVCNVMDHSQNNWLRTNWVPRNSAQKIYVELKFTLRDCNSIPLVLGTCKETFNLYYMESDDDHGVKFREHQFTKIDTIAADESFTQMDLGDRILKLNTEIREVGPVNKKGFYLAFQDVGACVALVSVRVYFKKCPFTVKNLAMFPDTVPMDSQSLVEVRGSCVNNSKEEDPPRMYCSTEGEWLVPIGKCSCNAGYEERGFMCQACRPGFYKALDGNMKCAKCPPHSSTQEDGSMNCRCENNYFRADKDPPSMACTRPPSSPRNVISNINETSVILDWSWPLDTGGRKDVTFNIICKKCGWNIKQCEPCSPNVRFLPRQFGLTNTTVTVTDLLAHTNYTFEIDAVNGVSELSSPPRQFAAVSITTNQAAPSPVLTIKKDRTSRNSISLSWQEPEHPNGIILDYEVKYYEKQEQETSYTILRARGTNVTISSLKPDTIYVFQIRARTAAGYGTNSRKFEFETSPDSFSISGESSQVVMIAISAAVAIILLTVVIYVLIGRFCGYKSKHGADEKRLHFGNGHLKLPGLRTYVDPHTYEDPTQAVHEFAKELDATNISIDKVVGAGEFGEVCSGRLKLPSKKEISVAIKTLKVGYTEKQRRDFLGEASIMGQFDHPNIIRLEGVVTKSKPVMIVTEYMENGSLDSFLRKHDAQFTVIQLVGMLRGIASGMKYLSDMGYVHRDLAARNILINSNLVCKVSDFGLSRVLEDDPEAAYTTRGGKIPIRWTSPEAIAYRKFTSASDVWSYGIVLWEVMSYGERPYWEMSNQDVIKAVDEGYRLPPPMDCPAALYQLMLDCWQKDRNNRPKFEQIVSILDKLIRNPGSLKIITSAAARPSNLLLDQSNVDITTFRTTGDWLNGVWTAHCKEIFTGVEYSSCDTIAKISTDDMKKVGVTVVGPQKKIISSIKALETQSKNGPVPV
# [2] = molecular target: Ephrin type-A receptor 4 (Homo sapiens) (UniProt P54764); conditions: at 1 µM
# [3] = molecular target: Ephrin type-A receptor 4 (Homo sapiens) (UniProt P54764); conditions: at 10 µM
# [4] = molecular target: Ephrin type-A receptor 5 (Homo sapiens) (UniProt P54756); conditions: at 1 µM
# [5] = molecular target: Ephrin type-A receptor 5 (Homo sapiens) (UniProt P54756); conditions: at 10 µM
# [6] = molecular target: Ephrin type-A receptor 7 (Homo sapiens) (UniProt Q15375); conditions: at 1 µM
# [7] = molecular target: Ephrin type-A receptor 7 (Homo sapiens) (UniProt Q15375); conditions: at 10 µM
# [8] = molecular target: T2, Ephrin type-A receptor 8 (Homo sapiens) (UniProt P29322); conditions: at 1 µM
# T2 sequence (whole entry): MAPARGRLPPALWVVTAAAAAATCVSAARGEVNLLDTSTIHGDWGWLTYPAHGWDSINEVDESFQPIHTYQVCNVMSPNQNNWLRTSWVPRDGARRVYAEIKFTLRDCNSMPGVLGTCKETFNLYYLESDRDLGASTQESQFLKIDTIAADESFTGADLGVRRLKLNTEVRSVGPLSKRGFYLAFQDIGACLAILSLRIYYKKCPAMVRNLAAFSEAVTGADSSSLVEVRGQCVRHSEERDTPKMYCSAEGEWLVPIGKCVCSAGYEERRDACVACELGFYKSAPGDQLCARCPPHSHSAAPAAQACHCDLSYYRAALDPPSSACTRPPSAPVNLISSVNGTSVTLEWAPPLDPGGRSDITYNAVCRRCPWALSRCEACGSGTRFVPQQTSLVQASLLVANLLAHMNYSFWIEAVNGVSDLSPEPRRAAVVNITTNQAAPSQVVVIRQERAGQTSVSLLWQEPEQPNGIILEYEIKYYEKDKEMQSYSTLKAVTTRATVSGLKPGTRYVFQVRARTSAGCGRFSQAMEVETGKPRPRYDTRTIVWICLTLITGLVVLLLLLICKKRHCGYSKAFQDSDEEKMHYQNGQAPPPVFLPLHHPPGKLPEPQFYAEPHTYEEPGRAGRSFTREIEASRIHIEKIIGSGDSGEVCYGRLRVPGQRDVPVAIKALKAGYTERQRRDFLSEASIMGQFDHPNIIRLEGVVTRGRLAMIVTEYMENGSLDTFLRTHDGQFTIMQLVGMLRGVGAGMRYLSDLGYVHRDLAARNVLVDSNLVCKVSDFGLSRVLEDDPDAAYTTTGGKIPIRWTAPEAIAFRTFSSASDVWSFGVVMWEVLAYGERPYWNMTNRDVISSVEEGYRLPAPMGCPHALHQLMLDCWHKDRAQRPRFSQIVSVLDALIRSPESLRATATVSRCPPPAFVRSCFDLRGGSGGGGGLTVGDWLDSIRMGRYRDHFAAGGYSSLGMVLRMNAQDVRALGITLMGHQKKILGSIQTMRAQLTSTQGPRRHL
# [9] = molecular target: T2, Ephrin type-A receptor 8 (Homo sapiens); conditions: at 10 µM
# [10] = molecular target: T3, Ephrin type-B receptor 1 (Homo sapiens) (UniProt P54762); conditions: at 1 µM
# T3 sequence (whole entry): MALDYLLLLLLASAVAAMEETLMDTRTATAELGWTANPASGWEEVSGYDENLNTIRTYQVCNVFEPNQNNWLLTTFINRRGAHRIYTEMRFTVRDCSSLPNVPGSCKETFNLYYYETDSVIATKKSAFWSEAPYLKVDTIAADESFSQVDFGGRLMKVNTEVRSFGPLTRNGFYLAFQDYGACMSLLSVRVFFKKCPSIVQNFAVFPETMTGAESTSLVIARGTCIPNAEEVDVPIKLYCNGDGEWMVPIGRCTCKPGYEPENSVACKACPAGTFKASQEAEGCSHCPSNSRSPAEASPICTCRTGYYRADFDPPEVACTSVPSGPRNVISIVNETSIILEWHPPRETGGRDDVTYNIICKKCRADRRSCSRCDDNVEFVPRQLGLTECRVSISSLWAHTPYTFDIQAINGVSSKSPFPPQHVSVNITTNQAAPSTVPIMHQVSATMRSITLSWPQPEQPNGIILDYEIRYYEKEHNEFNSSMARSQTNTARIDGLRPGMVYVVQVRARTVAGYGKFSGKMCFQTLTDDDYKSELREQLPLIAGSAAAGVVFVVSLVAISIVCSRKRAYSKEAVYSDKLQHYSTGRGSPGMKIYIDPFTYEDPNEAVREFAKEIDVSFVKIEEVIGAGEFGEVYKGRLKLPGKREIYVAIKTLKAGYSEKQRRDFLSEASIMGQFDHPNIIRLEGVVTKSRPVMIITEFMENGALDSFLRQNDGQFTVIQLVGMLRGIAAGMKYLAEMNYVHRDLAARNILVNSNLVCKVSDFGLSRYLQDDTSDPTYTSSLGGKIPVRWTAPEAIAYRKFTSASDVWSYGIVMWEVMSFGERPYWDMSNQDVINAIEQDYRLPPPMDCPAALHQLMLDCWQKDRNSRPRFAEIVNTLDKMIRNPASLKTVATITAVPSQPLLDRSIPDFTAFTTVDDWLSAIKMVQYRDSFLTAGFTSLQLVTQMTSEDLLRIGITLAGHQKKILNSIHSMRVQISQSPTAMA
# Sequence of Ephrin type-A receptor 5 (Homo sapiens) (P54756 whole entry): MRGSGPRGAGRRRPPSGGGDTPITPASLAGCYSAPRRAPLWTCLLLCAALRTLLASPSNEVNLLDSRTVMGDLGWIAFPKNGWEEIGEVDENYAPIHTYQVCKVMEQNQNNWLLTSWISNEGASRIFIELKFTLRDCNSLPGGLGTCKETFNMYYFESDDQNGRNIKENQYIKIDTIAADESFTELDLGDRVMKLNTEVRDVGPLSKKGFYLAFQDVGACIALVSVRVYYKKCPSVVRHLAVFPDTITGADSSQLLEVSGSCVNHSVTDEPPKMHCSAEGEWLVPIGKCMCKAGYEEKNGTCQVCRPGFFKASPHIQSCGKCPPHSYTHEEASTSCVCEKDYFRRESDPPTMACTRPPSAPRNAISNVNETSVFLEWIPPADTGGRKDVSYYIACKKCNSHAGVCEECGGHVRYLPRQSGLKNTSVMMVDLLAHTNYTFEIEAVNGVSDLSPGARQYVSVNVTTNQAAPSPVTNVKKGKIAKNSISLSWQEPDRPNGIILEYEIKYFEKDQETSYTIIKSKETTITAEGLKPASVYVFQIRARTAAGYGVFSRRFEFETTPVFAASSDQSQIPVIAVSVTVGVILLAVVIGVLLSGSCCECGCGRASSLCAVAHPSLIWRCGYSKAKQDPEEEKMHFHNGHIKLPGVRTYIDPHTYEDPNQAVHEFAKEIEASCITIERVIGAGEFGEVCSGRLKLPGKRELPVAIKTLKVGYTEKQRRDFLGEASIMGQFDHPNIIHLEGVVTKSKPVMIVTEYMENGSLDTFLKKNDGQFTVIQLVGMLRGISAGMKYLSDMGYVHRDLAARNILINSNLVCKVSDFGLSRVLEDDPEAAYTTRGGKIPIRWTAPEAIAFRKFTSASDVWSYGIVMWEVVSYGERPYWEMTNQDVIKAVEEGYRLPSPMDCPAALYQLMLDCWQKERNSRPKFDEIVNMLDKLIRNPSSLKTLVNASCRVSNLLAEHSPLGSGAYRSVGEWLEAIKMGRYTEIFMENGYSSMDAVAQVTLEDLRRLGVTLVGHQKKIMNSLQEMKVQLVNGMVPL
# Sequence of Ephrin type-A receptor 4 (Homo sapiens) (P54764 whole entry): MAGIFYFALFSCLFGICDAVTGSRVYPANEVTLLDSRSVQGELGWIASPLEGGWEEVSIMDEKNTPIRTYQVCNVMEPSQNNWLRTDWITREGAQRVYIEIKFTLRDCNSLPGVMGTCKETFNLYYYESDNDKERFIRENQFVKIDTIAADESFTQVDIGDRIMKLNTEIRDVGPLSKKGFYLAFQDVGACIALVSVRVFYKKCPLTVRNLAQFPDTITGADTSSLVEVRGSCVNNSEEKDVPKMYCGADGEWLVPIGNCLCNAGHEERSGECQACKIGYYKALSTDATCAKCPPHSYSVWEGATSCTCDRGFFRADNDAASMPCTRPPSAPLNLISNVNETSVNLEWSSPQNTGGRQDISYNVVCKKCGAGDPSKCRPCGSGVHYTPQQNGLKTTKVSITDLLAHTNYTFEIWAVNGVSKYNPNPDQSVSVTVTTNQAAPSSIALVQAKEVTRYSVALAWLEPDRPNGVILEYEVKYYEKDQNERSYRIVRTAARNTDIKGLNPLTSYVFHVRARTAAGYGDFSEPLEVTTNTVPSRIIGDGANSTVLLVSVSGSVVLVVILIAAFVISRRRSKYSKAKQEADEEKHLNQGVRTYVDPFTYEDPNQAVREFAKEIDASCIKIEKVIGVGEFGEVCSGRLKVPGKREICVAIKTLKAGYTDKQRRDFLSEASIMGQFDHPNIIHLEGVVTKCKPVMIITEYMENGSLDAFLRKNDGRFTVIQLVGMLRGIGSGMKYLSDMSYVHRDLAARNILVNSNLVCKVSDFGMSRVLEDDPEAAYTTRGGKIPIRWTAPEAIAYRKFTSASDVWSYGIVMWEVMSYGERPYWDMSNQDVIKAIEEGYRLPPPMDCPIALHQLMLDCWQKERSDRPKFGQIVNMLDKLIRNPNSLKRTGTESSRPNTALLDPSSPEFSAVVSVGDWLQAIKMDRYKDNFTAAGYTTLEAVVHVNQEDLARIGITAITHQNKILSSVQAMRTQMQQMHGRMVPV
# Sequence of Ephrin type-A receptor 7 (Homo sapiens) (Q15375 28-998 limits assumed): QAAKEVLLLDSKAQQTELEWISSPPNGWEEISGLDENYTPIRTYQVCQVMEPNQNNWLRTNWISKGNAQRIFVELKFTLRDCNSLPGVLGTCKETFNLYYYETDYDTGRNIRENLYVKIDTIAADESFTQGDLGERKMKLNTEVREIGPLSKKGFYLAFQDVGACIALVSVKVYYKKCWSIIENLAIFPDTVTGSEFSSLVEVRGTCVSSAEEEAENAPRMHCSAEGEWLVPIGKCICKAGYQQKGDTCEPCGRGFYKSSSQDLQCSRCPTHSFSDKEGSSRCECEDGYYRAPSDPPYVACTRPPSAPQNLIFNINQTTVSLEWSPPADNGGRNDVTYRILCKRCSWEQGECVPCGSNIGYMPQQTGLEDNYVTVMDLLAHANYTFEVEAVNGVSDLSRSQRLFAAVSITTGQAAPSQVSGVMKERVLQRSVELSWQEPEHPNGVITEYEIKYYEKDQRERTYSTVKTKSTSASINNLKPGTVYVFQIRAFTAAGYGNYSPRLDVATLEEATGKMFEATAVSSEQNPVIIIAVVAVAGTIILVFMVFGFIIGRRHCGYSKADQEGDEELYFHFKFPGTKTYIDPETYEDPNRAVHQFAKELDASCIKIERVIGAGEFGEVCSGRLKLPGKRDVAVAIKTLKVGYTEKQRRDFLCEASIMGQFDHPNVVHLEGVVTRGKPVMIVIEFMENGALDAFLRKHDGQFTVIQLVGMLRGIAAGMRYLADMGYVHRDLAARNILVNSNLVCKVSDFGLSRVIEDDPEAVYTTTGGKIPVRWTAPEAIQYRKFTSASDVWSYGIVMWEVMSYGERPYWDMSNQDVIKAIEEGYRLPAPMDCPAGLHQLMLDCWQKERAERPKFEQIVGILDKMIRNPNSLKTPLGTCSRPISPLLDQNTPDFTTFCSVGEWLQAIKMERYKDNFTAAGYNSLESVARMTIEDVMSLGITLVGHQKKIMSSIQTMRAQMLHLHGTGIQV
compound,measurement,setting,value
O=C(O)c1ccc2c3c1cccc3c(=O)n1c3ccccc3nc21,residual activity,[1],91%
same,residual activity,[2],106%
same,residual activity,[3],104%
same,residual activity,[4],102%
same,residual activity,[5],100%
same,residual activity,[6],104%
same,residual activity,[7],88%
same,residual activity,[8],103%
same,residual activity,[9],93%
same,residual activity,[10],107%
